Screening data deposited in PubChem BioAssay by National Center for Advancing Translational Sciences (NCATS).
The list is not random: actives were taken first. Their share in the collection is about 17%.
TDP1 cell noCPT = qHTS for Inhibitors of human tyrosyl-DNA phosphodiesterase 1 (TDP1): qHTS in cells in absence of CPT | DT40 Tdp1-/- hTDP1 cells, no CPT, ATP luminescence, 48 h | Potency, µM (top dose mostly 46.2 µM), for the others: at the top dose activity change, negative = growth inhibition, actives largely listed as inhibitors | 420,000 tested, 15% active; note: % is set by controls: 0 for no effect and ±100 for the full control effect; nearly all actives have a fitted effect of over 55% in size
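A cellular qHTS used chicken DT40 cells lacking endogenous Tdp1 but carrying stably transfected human TDP1. Compounds were applied without camptothecin, and cell growth kinetics were judged by ATP-dependent luminescence after ≥48 hr.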
HT1080 IDH1KD tx = HT-1080 IDH1 knockdown cell toxicity (counter line) | 360,000 tested, 2% active | Potency, µM (highest dose often 46.1 µM), for inactives: top-dose activity, negative = toxicity, most hits filed as cytotoxic | HT-1080 IDH1 knockdown viability, ATP luminescence, 48 h;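 note: 0% = DMSO wells and -100% = cell-free medium wells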
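Viability of IDH1-knockdown HT-1080 fibrosarcoma cells was assessed by CellTiter-Glo after 48 h at 37 °C with titrated compound; concentration-effect curves were classified by fit quality and response size.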
HepG2 viability = kills HepG2 cells in TGF-b inhibitor counter-screen; 410,000 tested, 0.76% active; HepG2 CAGA-GFP viability, ATP luminescence, 18 h; AID 588856; Potency, µM (top dose mostly 46.1 µM), for the others: top-dose activity change, negative = cytotoxicity, usual class: cytotoxic
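CellTiter-Glo luminescence gave cytotoxicity after 18 hours at 37 degrees C. The cells were HepG2 CAGA-GFP in 1% FBS DMEM, stimulated with 500 pg/mL TGF-beta after compound addition. %Activity was normalised to no-cell wells (complete cell-killing) and DMSO (no toxicity), and curves were fitted and classified.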
TGFb SMAD3 inh = TGF-b pathway inhibition | 410,000 tested, 1.2% active | Potency, µM (titrated, usually from 46.1 µM), for inactives: top-dose activity, negative = inhibition, usual class: inhibitors | HepG2 CAGA-GFP TGF-b/SMAD3 reporter, GFP fluorescence, 18 h; TGF-beta stimulated, 500 pg/mL final; note: % is set by controls: 0 for no effect and ±100 for the full control effect; nearly all actives have a fitted effect of over 65% in size
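HEPG2 CAGA-GFP cells (1000/well, DMEM with 1% FBS) were pre-incubated 2 h at 37 degrees C, given compound by pin tool, then stimulated with TGF-beta at 500 pg/mL final for 18 h before per-cell GFP fluorescence imaging.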
HT1080-NT tox = kills 2HG-producing HT-1080-NT fibrosarcoma cells; HT-1080-NT fibrosarcoma viability, CellTiter-Glo ATP luminescence, 48 h; Potency, µM (highest dose often 46.1 µM), for the others: top-dose activity, negative = less viability, usual class: cytotoxic; 360,000 tested, 1.6% active; AID 686970;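 note: NT is the 2HG producing partner of a matched IDH1 knockdown line; 0% = DMSO-treated cells and -100% = media-only wells without cells; nearly all actives have a fitted effect of over 55% in size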
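750 cells/well, RPMI + 5% FBS; 2 h settle, compound pin-transfer, 48 h at 37 degrees C. CellTiter-Glo 10 min RT, luminescence. Normalized to DMSO and media-only wells.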
TDP1 cell CPT = DT40-hTDP1 cell growth loss with CPT | chicken DT40 Tdp1-/-;hTDP1 cells + 20 nM CPT, ATP luminescence, 48 h | Potency, µM (titrated, usually from 46.2 µM), for the others: at the top dose activity change, negative = growth inhibition, usual class: inhibitors | 420,000 tested, 12% active; note: % is set by controls: 0 for no effect and ±100 for the full control effect; nearly all actives have a fitted effect of over 55% in size
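Chicken DT40 Tdp1-/- cells complemented with human TDP1, 400 cells/well, exposed to compounds plus 20 nM camptothecin for at least 48 h at 37 C; viability read as ATP content by CellTiter-Glo luminescence.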
* marks the source's active call; other numbers are inactive results; ? = inconclusive; · = no result given; ! = not active in a repeat. Calls come from the whole dose curve; as a rule, active = well fitted curve in the direction sought with a large enough effect; inconclusive = small, poorly fitted or top-dose-only effect, or another doubt; inactive = no such curve, though single readings can be large; an effect the other way counts as inactive or inconclusive. Potency is the fitted concentration of half-maximal effect.

SMILES	TDP1 cell noCPT	HT1080 IDH1KD tx	HepG2 viability	TGFb SMAD3 inh	HT1080-NT tox	TDP1 cell CPT
CCC1CN(C(=O)N2CCC(C(=O)NCCc3ccc(Cl)cc3)CC2)c2ccccc2O1 (stereo not drawn)	14.6µM*	·	0.8%	?	·	16.4µM*
COc1cc(Cl)c(C)cc1NC(=O)Cn1ncc2c([nH]c3ccccc32)c1=O	1.3%	·	-32.0%	10.0%	·	-8.2%
Cc1ccc2nc(COC(=O)c3cccnc3Cl)cc(=O)n2c1	-4.8%	-0.7%	30.4%	31.9%	11.6%	2.4%
COc1ccc(C(=O)CC(=O)C(=O)Nc2cc(C)ccc2C)cc1	?	?	4.4%	0.0%	-24.0%	-102.7%
CCOC(=O)c1c(NC(=O)c2ccccc2C)sc2c1CCCC2	?	·	-2.2%	0.9%	·	-21.4%
COc1ccc(NC(=O)CSc2nc3ncccc3[nH]2)cc1OC	2.5%	-1.5%	3.8%	0.0%	1.4%	?
CN1CCN(c2ncc3nc(-c4cccs4)c(=O)n(CCC#N)c3n2)CC1	?	·	·	·	·	-87.9%
O=C(NCc1ccc2c(c1)OCO2)c1cccnc1Cl	11.9%	9.2%	0.5%	2.9%	2.5%	-11.3%
CC(C)(C)CC(C)(C)Nc1c(-c2ccc(O)cc2)nc2cnccn12	25.9µM*	?	-38.8%	?	?	18.4µM*
CCOc1ccc(OCCC(=O)N(CCC2=CCCCC2)c2c(N)n(Cc3ccccc3)c(=O)[nH]c2=O)cc1	?	-22.4%	-59.3%	0.0%	-8.9%	16.4µM*
Cc1cc(C)c2nc(SCC(=O)NCCC3=CCCCC3)cc(C)c2c1	20.6µM*	6.8%	-14.5%	4.9%	6.0%	?
Cc1onc(-c2ccccc2Cl)c1C(=O)Oc1cc(N)n(S(=O)(=O)c2ccc(F)cc2)n1	?	?	-69.3%	?	?	?
C=CCNC(=O)C1CC1(c1ccc(C)cc1)c1ccc(C)cc1 (stereo not drawn)	-12.2%	-25.3%	1.3%	17.6%	-1.3%	1.7%
CCN(CC)CCCNC(=O)c1ccc(CS(=O)(=O)c2ccccc2OC)o1	25.0%	0.2%	2.1%	4.2%	-1.8%	0.5%
Cc1ccc(NC(=O)N(Cc2c[nH]c3ccccc23)C2CCCCCC2)cc1C	8.2µM*	·	-18.6%	?	·	7.31µM*
CN(C)Cc1ccccc1-c1nccc(N(C)Cc2ccco2)n1	?	·	·	·	·	20.6µM*
COc1ccccc1C1=NN(C(=O)c2ccccc2)C(c2ccc(Br)cc2)C1 (stereo not drawn)	-10.2%	21.1%	4.8%	4.0%	26.6%	-6.2%
Cc1ccc(/C(O)=C/C(=O)C(=O)NC23CC4CC(CC(C4)C2)C3)cc1	13µM*	0.4%	-14.2%	8.8%	3.5%	?
Cc1cccc(N(CC(=O)N(C)Cc2ccccc2)S(=O)(=O)c2ccccc2)c1C	23.1µM*	·	-17.0%	-7.9%	·	?
Cc1ccc(Nc2nc(C)c(NC(=O)c3ccc(C)cc3)c(Nc3ccc(C)cc3)n2)cc1	4.61µM*	·	-17.7%	14.1µM*	·	6.51µM*
CC(C)CCNC(=O)C(c1ccco1)N(CCCO)C(=O)Cn1nnc(-c2ccc(F)cc2)n1 (stereo not drawn)	-20.2%	5.3%	-0.6%	6.1%	-13.4%	-9.8%
O=C(Nc1cc(SCCO)cc([N+](=O)[O-])c1)c1ccc(Br)o1	20.6µM*	-0.4%	0.6%	-11.8%	-2.5%	?
O=c1[nH]c2ccc(Cl)cc2c(-c2ccccc2)c1CN1CCOCC1	20.6µM*	?	-28.7%	?	?	?
c1ccc(Cn2c(NCc3ccco3)nc3ccccc32)cc1	18.4µM*	0.2%	-4.4%	-4.9%	3.5%	?
CCC1CN(C(=O)N2CCC(C(=O)NCCN(C)C)CC2)c2ccccc2O1 (stereo not drawn)	-6.9%	·	-1.3%	-11.2%	·	2.4%
SMILES	TDP1 cell noCPT	HT1080 IDH1KD tx	HepG2 viability	TGFb SMAD3 inh	HT1080-NT tox	TDP1 cell CPT
CCCn1c(SCC(=O)N2c3ccc(F)cc3CCC2C)nnc1-c1ccccn1 (stereo not drawn)	20.6µM*	-0.4%	-27.1%	9.2%	-0.5%	?
CCCC(=O)Nc1ccccc1-c1nnn(CC(=O)Nc2ccc(OCC)cc2)n1	20.6µM*	-23.1%	-2.7%	-3.5%	-7.8%	?
O=C(CCn1ccc2cc(S(=O)(=O)N3CCCC3)ccc21)NCc1ccccc1	-7.2%	-8.7%	-58.5%	?	1.4%	-28.6%
CCc1nnc2c(NCc3cccc(OC)c3)nc3ccccc3n12	?	·	-6.9%	1.3%	·	-26.3%
COc1ccc(OCCNS(=O)(=O)c2ccc3oc4ccccc4c3c2)cc1	-27.7%	-1.9%	-42.3%	-13.7%	-0.2%	?
CCOC(=O)N1CCN(C(=O)C[C@@H]2C[C@@]3(C(=O)OCC)CCCC=C3N(Cc3ccccc3)C2=O)CC1	?	10.2%	·	·	17.1%	?
CCOc1ccc(-c2csc(NC(=O)c3cccc(N4C(=O)CCC4=O)c3)n2)cc1	-23.8%	9.2%	-4.9%	-10.7%	11.4%	?
CCOC(=O)c1c(C)[nH]c(C)c1S(=O)(=O)N1CCN(c2cc(Cl)ccc2C)CC1	?	·	-91.0%	?	·	?
O=C(c1ccccc1)N1CCN(c2ccc(NCc3ccc4c(c3)OCO4)cc2)CC1	18.4µM*	?	-28.5%	?	-27.0%	14.6µM*
COc1ccc(Oc2c(C(F)(F)F)oc3cc(OCC(=O)O)ccc3c2=O)cc1	9.4%	-1.0%	25.7%	-0.9%	2.7%	-4.4%
CCC1CN(C(=O)N2CCC(C(=O)NCCC3=CCCCC3)CC2)c2ccccc2O1 (stereo not drawn)	11.6µM*	·	-5.5%	-7.1%	·	16.4µM*
CCc1cc(=O)oc2cc3occ(-c4ccc(OC)c(F)c4)c3cc12	2.06µM*	5.17µM*	-44.3%	-51.7%	5.17µM*	4.61µM*
